Data as given in PubChem BioAssay AID651635 (National Center for Advancing Translational Sciences (NCATS), 2012).
Screen size: about 400,000 compounds; about 1,900 (0.47%) were called active. Not shown: some 14% with an inconclusive outcome. The list comes from a sample in which actives are over-represented; it also holds similar structures and randomly drawn compounds. Values without a mark were called inactive. Calls follow the shape of the dose curve; as a rule, active = well fitted cell-killing curve with a large enough effect; inconclusive = small, poorly fitted or top-dose-only effect, or effect the other way; inactive = no such curve, though single readings can be large or run the other way.

Test: Viability Counterscreen for Primary qHTS for Inhibitors of ATXN expression; also: nearly all actives have a fitted effect of over 40% in size
Settings: S2 cells (HEK-293 line with an ATXN2-luciferase reporter) viability, CellTiter-Fluor protease fluorescence, 24 h; series mostly up to 56.7 µM; activity change, negative = cytotoxicity: at the top concentration
Excerpt: Spinocerebellar ataxia type 2 (SCA2) is a multisystem neurodegenerative disease caused by a dominantly-acting mutation leading to expansion of a polyQ domain in the ataxin-2 protein (ATXN2). SCA2 patients develop progressive ataxia and later lose function in other neuronal systems. Prominent parkinsonian signs develop in some patients. Similar to many neurodegenerative disorders, no symptomatic or disease-modifying treatments are known.
The primary objective of the proposed research is to identify compounds inhibiting ATXN2 expression and to test them for efficacy in SCA2 mouse models. To this end, we have developed a cell-based assay paired with an in vivo mouse model using identical luciferase expression constructs. This approach takes advantage of an ATXN2-luciferase transgene, with the luciferase gene flanked by the upstream and downstream portions of the ATXN2 gene. This primary assay was tested against the NIH Molecular Libraries Small Molecule Repository (MLSMR).
NIH Chemical Genomics Center [NCGC]
NIH Molecular Libraries Probe Centers Network [MLPCN]
Assay Submitter (PI): Daniel Scoles, University of Utah
PROTOCOL TABLE (as described by Inglese J, Shamu CE and Guy RK. 2007)
SEQUENCE No. (e.g., 1, 2, 3, etc.); […] (e.g., Cells, Incubation, Reagent, etc.); VALUE; DESCRIPTION.
1; Cells; 4 uL; white, solid bottom, 1536-well Greiner assay plate.
2; Incubation; 2 hr; 37 degree C in 5% humidified CO2.
3; Compounds; 23 nL; Kalypsis pintool (Wako USA) equipped with a 1536-well pin head.
4; Incubation; 24 hr; 37 degree C in 5% humidified CO2.
5; Reagent; 1 uL; Gly-Phe-7-Amino-4-trifluoromethylcoumarin.
6; Incubation; 30 min; 37 degree C in 5% humidified CO2.
7; Detection; Fluorescence; ViewLux plate reader (PerkinElmer).
8; Reagent; 3 uL; SteadyGlo luciferase solution (Promega).
9; Incubation; 5 min; room temperature.
10; Detection; Luminescence; ViewLux plate reader (PerkinElmer).
NOTES (numbers refer to Sequence numbers above)
1. S2 cells expressing ATXN2-luciferase reporter were suspended in phenol-red free DMEM and dispensed in assay plates using a Multidrop Combi dispenser (Thermo Fisher Scientific).
2. Assay plates were incubated. Evaporation was prevented by covering assay plates with metal lids containing holes to allow gas diffusion.
3. […] Vehicle-only plates, with DMSO being pin-transferred to columns 5-48, were inserted uniformly at the beginning and the end of each library to monitor and record any shifts in assay performance.
5. 125 uM Gly-Phe-7-Amino-4-trifluoromethylcoumarin (MP Biomedicals) working concentration was used at a final concentration of 25 uM.
7. To assess cell viability; the assay plates were read using the ViewLux high-throughput CCD imager (PerkinElmer), wherein single end-point fluorescence measurement was acquired (excitation 405/10; emission 540/25 nm).
8. Detection reagent SteadyGlo Luciferase (Promega) was added to the assay plate.
10. Luminescence is then measured on the ViewLux imager equipped with a clear emission filter using a 2 sec exposure. All screening operations were performed on a fully integrated robotic system (Kalypsys) containing one RX-130 and two RX-90 anthropomorphic robotic arms (Staubli).
Inglese J, Shamu CE and Guy RK, Reporting data from high throughput screening of small molecule libraries, Nature Chemical Biology, 2007, 3(8): 438-441. doi.org/10.1038/nchembio0807-438.
Potency is read from the fitted curve at half-maximal effect.

| Compound | Potency | activity change, negative = cytotoxicity |
| --- | --- | --- |
| c1ccc(CN2CCN(Cc3ccc4c(c3)CN(Cc3c[nH]c5ccccc35)CCO4)CC2)nc1 | – | -13.5% |
| Cc1ccc(C)c(C(O)c2ncc(-c3cccc4ccccc34)[nH]2)c1 (stereo not given) | – | -33.6% |
| CCCOc1ccc(F)cc1-c1cc(C(=O)Nc2ccc(F)c(Cl)c2)[nH]n1 | – | -38.1% |
| NC(=O)CSc1oc(-c2cccs2)nc1S(=O)(=O)c1ccccc1 | – | -24.8% |
| O=C(CN1C(=O)COc2ccc(S(=O)(=O)N3CCCCCC3)cc21)N1CCN(c2cccc(C(F)(F)F)c2)CC1 | – | 11.2% |
| CC(C)C[C@H]1CNC(=O)C(=O)N1C[C@@H]1CCCN1C[C@H](Cc1ccccc1)N1C[C@H](CC(C)C)N(CC2CCCCCC2)C(=O)C1=O | – | -13.6% |
| CCCc1ccc(C(O)c2ncc(-c3cccc(OC)c3)[nH]2)cc1 (stereo not given) | – | -15.1% |
| CC1(C(=O)NS(=O)(=O)c2ccc3ccccc3c2)CCN1C(=O)C1(c2ccc(Cl)cc2)CCC1 (stereo not given) | – | -0.293% |
| CCOC(=O)N1CCC(N2CCOc3ccc(CN4CCC(O)(c5cccnc5)CC4)cc3C2)CC1 | – | -3.39% |
| CCCCOCCOC(=O)c1cccnc1 | – | -20% |
| Cc1ccc(CN2CC(N3CCC(Cc4ccccc4)CC3)CS2(=O)=O)cc1 (stereo not given) | – | -41.7% |
| O=C(OCc1cn([C@@H]2C[C@H](c3ccc(Cl)cc3)N(Cc3cccs3)C[C@H]2O)nn1)c1ccccc1 | – | -17.8% |
| CC[C@H](C)CCCCC(=O)N[C@@H](CCN)C(=O)N[C@H](C(=O)N[C@@H](CCN)C(=O)N[C@H]1CCNC(=O)[C@@H]([C@H](C)O)NC(=O)[C@H](CCN)NC(=O)[C@H](CCN)NC(=O)[C@H](CC(C)C)NC(=O)[C@@H](CC(C)C)NC(=O)[C@H](CCN)NC1=O)[C@@H](C)O | – | -16% [at 25.4 µM] |
| O=C1NC[C@H](Cc2ccc(O)cc2)N(C[C@@H]2CCCN2C[C@H](Cc2ccccc2)N2C[C@H](Cc3ccccc3)N(CC3CCCCC3)C(=O)C2=O)C1=O | – | -28.5% |
| Cc1c(O)cc2c(c1C)O[C@](C)(CCC[C@H](C)CCC[C@H](C)CCCC(C)C)CC2 | – | -6.32% |
| CCCCNC(=O)C(C)N(CCN(C)C)C(=O)CCCCCN1C(=O)NC(c2ccc(Cl)cc2)C(C(=O)OCc2ccccc2)=C1C (stereo not given) | 22.4 µM (active) | – |
| Cn1c(=O)[nH]c(=O)c2c1nc(N1CCN(C(c3ccccc3)c3ccccc3)CC1)n2CCO | 3.16 µM (active) | – |
| CC(=O)c1ccc(Nc2nc(C(N)c3ccccc3)cs2)cc1 (stereo not given) | – | -21.7% |
| CC(C)c1cccc(C(C)C)c1Nc1cn[nH]c1 | – | -36.2% |
| Cc1cc(C)c2oc(C(=O)Nc3ccc(S(=O)(=O)N4CCCCCC4)cc3)cc(=O)c2c1 | – | -26.3% |
| CCCCCc1c(Cc2ccccc2)ncn1CCc1ccccc1OC | 22.4 µM (active) | – |
| C=CCC[C@H](CCCCC)OC(=O)/C=C/[C@H](O)[C@@H](O)C[C@@H](O)CC=C | – | -36.7% |
| COc1ccc(COC[C@H](CC(C)C)N2CCN(C(=O)c3cccc(C(F)(F)F)c3)CCC2=O)cc1 | – | -37% |

| Compound | Potency | activity change, negative = cytotoxicity |
| --- | --- | --- |
| COc1ccc(C2CC(c3cccc(OC)c3)=NN2c2ccc(S(N)(=O)=O)cc2)cc1 (stereo not given) | – | -3.55% |
| CCCCS(=O)(=O)c1oc(-c2cccs2)nc1S(=O)(=O)c1ccccc1 | 3.16 µM (active) | – |
| COC(=O)c1ccccc1C(=O)NCc1nc(N2CCCC2)c2cccc(C)c2n1 | – | -14.5% |
| c1ccc(C[C@H]2CNCCN2CCC23CC4CC(CC(C4)C2)C3)cc1 | 31.6 µM (active) | – |
| Cc1oc2ccc(O)c(CN3CCCCC3)c2c1C(=O)Nc1cccc(C(F)(F)F)c1 | 28.2 µM (active) | – |
| C=C1C(=O)[C@]23C[C@H]1CCC2[C@@]1(C)C(C[C@@H]3O)[C@](C)(C(=O)O)CC[C@@H]1O (stereo not given in full) | 15.8 µM (active) | – |
| Cc1ccc(-c2cnc(C(O)c3cc(Cl)cc(Cl)c3)[nH]2)cc1 (stereo not given) | – | -36.4% |
| CCOC(=O)c1c(-c2ccc(-c3ccccc3)cc2)csc1NC(=O)CCC(=O)O | – | -35.3% |
| Cc1ccc(S(=O)(=O)c2nc(-c3cccs3)oc2NCc2cccnc2)cc1 | – | -13.9% |
| O=C(/C=C/Sc1ncn[nH]1)c1ccc(Cl)cc1 | 25.1 µM (active) | – |
| CC(=O)N1Cc2cc(C(=O)NCc3cccc(F)c3)nc(-c3cccc(C4=CCCC4)c3)c2[C@H]1CCO | – | -32.4% |
| CO[C@H]1[C@@H](O)[C@H](N)[C@@H](O[C@H]2O[C@H]([C@H](C)N)CC[C@H]2N)[C@H](O)[C@@H]1N(C)C(=O)CN | – | 6.53% |
| COc1ccccc1-c1ccnc(-n2ncc(C(=O)NCCCN3CCOCC3)c2C)n1 | – | -0.273% |
| NC(=O)C1(Nc2ccccc2Cl)CCCC1 | – | -14.6% |
| COc1cccc(NC(=O)Nc2ccc(F)cc2)c1 | – | -34.2% |
| O=C(COC(=O)CCc1c[nH]c(=O)[nH]1)Nc1ccccc1Cl | – | -9.43% |
| OCC1CCCN(c2nc3cc4c(cc3cc2CNCc2cccs2)OCO4)C1 (stereo not given) | – | -16.8% |
| Oc1ccc2ccccc2c1N=Nc1nccs1 | 15.8 µM (active) | – |
| O[C@H]1CN(Cc2cccs2)[C@@H](c2ccc(Cl)cc2)C[C@@H]1n1cc(C2CC2)nn1 | – | -13.8% |
| CCOC(=O)Cc1ccc(NC(=O)Nc2c[nH]c(=O)[nH]c2=O)cc1 | – | -20.1% |
| Cc1cc(-c2ccnc(-n3ncc(C(=O)NCCc4ccncc4)c3C)n2)c(C)s1 | – | -10.8% |
| Nc1cccc(OCCCCCOc2cccc(N)c2)c1 | – | -35% |
